Compound activity from PubChem.
Only some compounds are listed: those with a hit (about 4% of all), similar ones and a draw of the others.
PAX8 inh HTS – inhibitors of PAX8 transcriptional activity in RMG-I cells; RMG-I TPO-luciferase reporter, SteadyGlo, 24 h; inhibition, % at 12.6 µM; 360,000 tested, 1.2% active; AID 652154;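 active = mean replicate inhibition at least 60% with every replicate also reaching 60%; inconclusive = only one of the two criteria is met; inactive = mean below 60% and not all replicates reaching 60%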;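 note: luciferase light reporting Pax8 driven TPO promoter activity; plate controls were median of neutral control wells for no effect and mitoxantrone controls for full effect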
TRPM1 prom inh – MITF TRPM1 promoter inhibition in SK-MEL-5 cells | SK-MEL-5 TRPM1 promoter luciferase, 24 h | inhibition, % at 12.5 µM | 330,000 tested, 0.83% active;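 active = mean inhibition across replicates of 60% or more, whatever share of single replicates reaches that level; inconclusive = some that reach 60%, reason not given; inactive = mean inhibition across replicates below 60%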
Wnt act – activates Wnt/beta-catenin signaling in a reporter cell assay | activator, plate reader | activation, % at 9.35 µM | 300,000 tested, 1.2% active | AID 743398; in the data active = activation above about 30%, passing the limit was not always enough; inconclusive = no clear call, values can overlap the other calls;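 note: 0% = neutral control wells and 100% = positive control wells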
EWS-Fli block – EWS/Fli transcriptional activity inhibition; A673 NR0B1-luciferase reporter, viability-normalised; inhibition, % at 12.6 µM; 350,000 tested, 0.67% active; AID 651661;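 active = mean inhibition of at least 50% after viability correction, with every replicate also passing that limit; inconclusive = mean reaches 50% but only one of two replicates passes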;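 note: firefly luciferase signal divided by Alamar Blue viability fluorescence both relative to DMSO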
esBAF inh – inhibitors of esBAF chromatin remodeling in mouse ES cells; Bmi1-luciferase knock-in reporter, 24 h; 100% = twice the neutral-well signal; reporter increase, % at 12.5 µM; 350,000 tested, 2% active; in the data active = activation above about 40%; inconclusive = no clear call, values can overlap the other calls;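 note: 0% = median of the plate's neutral control wells and 100% = double that signal; a rise in the Bmi1 reporter signal indicates esBAF inhibition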
MITF act – activators of MITF-driven TRPM1 promoter activity in SK-MEL-5 cells; AID 588334; 300,000 tested, 0.75% active; SK-MEL-5 TRPM1-promoter luciferase, 24 h; % of positive control, neutral wells = 0; activation, % at 12.5 µM;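 active = mean activation of at least 80% with every replicate also reaching 80%; inconclusive = mean reaches 80% but some replicate falls short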;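 note: 0% = neutral control wells and 100% = parthenolide positive control wells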
The depositor's hits bear a star; ? = inconclusive; . = not tested or not shown.

SMILES	PAX8 inh HTS	TRPM1 prom inh	Wnt act	EWS-Fli block	esBAF inh	MITF act
Cc1ccc(NC(=O)NC(=O)COc2ccc(Cl)cc2Cl)c(C)c1	117*	-16	-1	-1	.	13
CC=Cc1ccc2n(c1=O)C[C@H]1[C@H](CO)[C@@H](C(=O)NCc3ccccc3)[C@@H]2N1Cc1ccccc1OC (mixture of isomers)	-3	.	.	.	.	.
CC(=O)c1cc2c(=O)c3ccccc3oc2nc1C	.	-30	.	.	38	30
N#C[C@@H]1[C@H](c2ccc(C#Cc3ccccc3F)cc2)[C@H](CO)N1C(=O)C1CCCC1	40	.	.	1	.	.
O=C(Nc1ccc(N2CCOCC2)cc1)c1cnsn1	.	79*	.	.	-82	-79
O=C(NCc1ccco1)c1cc(-c2ccc(F)cc2)on1	.	-70	.	.	0	72
CC(C)NC(=O)N(C)C[C@H]1Oc2ccc(NS(=O)(=O)c3cccs3)cc2C(=O)N([C@H](C)CO)C[C@H]1C	.	.	.	2	3	.
COc1ccc2c(C)cc(=O)oc2c1	-12	-12	1	-3	-1	7
CNC(=O)N/N=C(\N)c1ccccn1	-39	-17	13	-23	18	15
C=CCS/C(=N\n1cnc2ccccc2c1=O)N1CCCCC1	.	-25	.	.	53*	26
C[C@H](CO)N1C[C@H](C)[C@H](CN(C)Cc2ccc(-c3ccccc3)cc2)Oc2cc(C#C[C@@H](C)O)ccc2S1(=O)=O	17	.	.	-16	-6	.
O=C(C[C@H]1C[C@H]2c3cc(NC(=O)C4CCC4)ccc3O[C@H]2[C@@H](CO)O1)NCC1CC1	5	.	.	-17	-4	.
CNC[C@H](CC1CCCCC1)NC[C@H](CO)NCC1(c2ccccc2)CC1	13	66*	-2	9	-4	-63
Cc1ccc(O)c(N=Nc2ccccc2)n1	-108	-64	41*	-84	63*	68
Cc1cc2nc3ccc(=[N+](C)C)cc-3sc2cc1N	.	96*	.	.	.	-95
O=C(C[C@H]1C=C[C@@H](NC(=O)CN2CCOCC2)[C@@H](CO)O1)NC1CCCCC1	6	.	.	-6	-2	.
COC(=O)C1=C(C)NC2=C(C(=O)c3ccccc32)C1c1cccc(OC)c1 (centres undefined)	-2	8	0	-1	.	.
c1ccc(C[n+]2c(-c3ccccc3)csc2Nc2ccccc2)cc1	36	-7	1	-25	.	4
Cc1cc(C)c2nc(N3CCC(C(=O)NCCCN4CC(C)CC(C)C4)CC3)sc2c1 (centres undefined)	-81	83*	2	19	.	-82
Cc1ccc(S(=O)(=O)N(C)C[C@H]2Oc3cc(C#Cc4ccncc4)ccc3S(=O)(=O)N([C@H](C)CO)C[C@H]2C)cc1	89*	.	.	-17	-5	.
O=C(C1CC1)N1[C@H](CO)[C@H]2c3ccccc3NC[C@H]21	-15	.	.	-7	-9	.
Clc1cccc(CNc2ccn3nc(-c4ccc(OCc5ccccc5)cc4)cc3n2)c1	-14	.	1	-27	17	.
COc1ccc2cc(-c3ccccc3)c(=O)oc2c1	-148	-61	42*	.	3	36
COc1cccc(C(=O)Nc2ccc3c(cc2=O)[C@@H](NC(C)=O)CCc2cc(OC)c(OC)c(OC)c2-3)c1	.	62*	.	.	-12	-62
Cc1ccc(C2(c3ccc(C)cc3)CC2C(=O)Nc2ccc([N+](=O)[O-])cc2O)cc1 (centres undefined)	.	74*	.	.	-32	-76
SMILES	PAX8 inh HTS	TRPM1 prom inh	Wnt act	EWS-Fli block	esBAF inh	MITF act
C[C@@H](NC(=O)C[C@@H]1CC[C@@H](NC(=O)Cc2ccccn2)[C@@H](CO)O1)c1ccccc1	33	.	.	-8	-4	.
CCc1ccc(N=c2c([N+](=O)[O-])nn(-c3ccc4c(c3)OCCO4)n2O)cc1	2	5	-5	2	.	-6
COc1ccc(/C(N)=N/OC(=O)Cc2cccs2)cc1OC	-29	-13	16	1	.	15
O=C(Nc1nnc(-c2ccccc2Cl)s1)c1ccccc1F	-58	-75	27	-54	51*	78
O=c1ccn(Cc2ccccc2)cc1	14	-10	1	-1	-3	13
CCNC(=S)N/N=C/c1cc(C)n(-c2ccc(Cl)cc2)c1C	-37	-90	1	-62	.	86*
O=C(c1ccc2c(c1)OCO2)N1CC(=O)N2[C@H](C1)[C@H](c1ccc(C#Cc3ccccc3)cc1)[C@@H]2CO	.	.	.	-14	.	.
C[C@@H]1CCCCO[C@H](CN(C)C(=O)NC2CCCCC2)[C@@H](C)CN([C@@H](C)CO)C(=O)c2cc(NC(=O)NC3CCCCC3)ccc2O1	46	.	.	-4	1	.
CC(C)Cn1cnc2c(SCc3ccccc3)nc(N)nc21	-48	-33	6	-33	76*	32
COc1ccc(CCN2CCCC(CN(C)C(=O)c3ccoc3)C2)cc1 (centres undefined)	-235	-47	?	-135	62*	37
COc1ccccc1NC(=O)C(=O)c1cn(CC(=O)N2CCCC2)c2ccccc12	-99	-31	9	.	72*	33
COc1ccc(CN(C)C[C@@H]2OCCCC[C@@H](C)Oc3ccc(NS(=O)(=O)c4c(C)noc4C)cc3C(=O)N([C@H](C)CO)C[C@@H]2C)cc1	2	.	.	-1	-2	.
CN(C)c1ccc(CNc2nc(-c3ccccc3)nn2S(C)(=O)=O)cc1	-24	-16	10	-13	1	18
O=C(/C=C\Nc1ccccc1Br)c1ccc2c(c1)OCO2	-50	44	0	75*	.	-36
CCC1CCCCN1C(=O)CSc1nnc(-c2ccco2)o1 (centres undefined)	-73	-51	47*	.	9	47
COCC(=O)Nc1ccc2c(c1)OC[C@@H](C)N(C(=O)c1ccncc1)C[C@@H](C)[C@H](OC)CN(C)C2=O	.	.	.	-13	-3	.
COCCN(C(=O)COC(=O)/C=C/c1ccccc1Cl)c1c(N)n(Cc2ccccc2)c(=O)[nH]c1=O	14	12	-2	15	.	-10
O=C(COc1ccc(C(=O)c2ccc(F)cc2)cc1)NCc1ccc(F)cc1	21	30	-8	57*	.	-29
Cc1cccc(-c2cc3nc4c(c(N5CCOCC5)n3n2)CCCC4)c1	.	-37	7	-50	7	30
COc1cccc(C(=O)Nc2sc3c(c2C#N)CCN(C(C)=O)C3)c1	18	3	-12	60*	.	-2
CO[C@@H](CN(C)Cc1cc(F)ccc1F)[C@@H](C)CN([C@H](C)CO)S(=O)(=O)c1ccc(F)cc1	5	.	.	-3	2	.
